# Data from PubChem BioAssay (Tox21).
# Inconclusive results are not listed. Values without a mark were called inactive. Calls follow the shape of the dose curve; as a rule, active = well fitted activation curve with a large enough effect in the signal ratio in the repeat runs (not every such curve was filed as active); inconclusive = weak or mixed curves, or effect the other way; inactive = flat fitted curve, though single readings scatter; the % refers to the signal ratio.
# Molecular target: Bile acid receptor (Homo sapiens) (UniProt Q96RI1)
# Assay: qHTS assay to identify small molecule agonists of the farnesoid-X-receptor (FXR) signaling pathway (AID 743220)
# Conditions: HEK293T FXR-UAS-bla, beta-lactamase FRET ratio, 16 h; series mostly up to 62.6 µM; activation: at the top concentration
# Description: National Center for Advancing Translational Sciences [NCATS]
# NIH Chemical Genomics Center [NCGC]
# U.S. Environmental Protection Agency [EPA]
# National Institutes of Environmental Health Sciences [NIEHS]
# National Toxicology Program [NTP]
# U.S. Food and Drug Administration [FDA]
# The farnesoid-X-receptor (FXR), a nuclear hormone receptor, is highly expressed in liver, intestine, kidney and adrenal cortex. Natural ligands of FXR are the bile acids (Cholic acid, Chenodeoxy cholic acid etc). FXR is an important regulator of diverse metabolic pathways, including the bile acid homeostasis, lipid and glucose metabolisms. FXR regulates the expression of target genes by binding either as a monomer or as a heterodimer with the retinoid X receptor (RXR). Numerous studies have reported that FXR exerts protective function during cholestasis, diabetes, liver regeneration, and cancer. To identify compounds that activate FXR signaling, GeneBLAzer FXR-UAS-bla HEK 293T cell line (Invitrogen, Carlsbad, CA) containing a beta-lactamase reporter gene under the control of a UAS response element was used to screen the Tox21 10K compound library.
# Tox21 Assay Protocol Summary:
# FXR-bla cells were dispensed at 5000 cells/5uL/well in 1536-well black wall/clear bottom plates using a Multidrop Combi (Thermo Fisher Scientific, Waltham, MA) dispenser. After the assay plates were incubated at 37C and 5% CO2 for 5 h, 23 nL of compounds dissolved in DMSO, positive controls or DMSO only was transferred to the assay plate by a Pintool station (Kalypsys, San Diego, CA). The assay plates were incubated at 37C for 16 h. After 1 uL of LiveBLAzerTM B/G FRET substrate was added using a Bioraptr Flying Reagent Dispenser (FRD) workstation (Beckman Coulter, Indianapolis, IN), the plates were incubated at room temperature for 2 h, and fluorescence intensity was measured by an Envision plate reader (PerkinElmer, Shelton, CT).
# % is scaled to controls: 0 for no effect and ±100 for the full control effect.
# Chain of Bile acid receptor (Homo sapiens) (Q96RI1 whole entry, looked up): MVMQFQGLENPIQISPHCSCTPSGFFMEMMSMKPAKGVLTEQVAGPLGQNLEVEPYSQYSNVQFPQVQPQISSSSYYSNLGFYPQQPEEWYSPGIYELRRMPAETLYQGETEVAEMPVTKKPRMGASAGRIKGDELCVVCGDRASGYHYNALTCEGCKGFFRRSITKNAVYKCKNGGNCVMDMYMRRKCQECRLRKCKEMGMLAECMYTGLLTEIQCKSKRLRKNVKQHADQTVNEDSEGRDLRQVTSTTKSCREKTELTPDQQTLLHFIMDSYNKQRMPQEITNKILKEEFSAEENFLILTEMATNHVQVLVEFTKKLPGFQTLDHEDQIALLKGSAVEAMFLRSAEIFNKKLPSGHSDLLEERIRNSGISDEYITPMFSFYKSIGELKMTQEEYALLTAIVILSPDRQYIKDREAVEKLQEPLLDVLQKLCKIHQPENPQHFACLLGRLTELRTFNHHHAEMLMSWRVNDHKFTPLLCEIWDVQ
row,Compound,activation
1,NC(=O)NNC(N)=O,-2.28%
2,CCCCOC(=O)C(=O)OCCCC,-2.41%
3,CC1CCC(C(C)(C)S)C(=O)C1 (stereo not given),3.18%
4,CO/N=C(/C(=O)N[C@@H]1C(=O)N2C(C(=O)O)=C(Cn3nnc(C)n3)CS[C@H]12)c1csc(N)n1,-1.58%
5,C=CCOc1c(Br)cc(Br)cc1Br,0.537%
6,CN(C1CCCCC1)S(=O)(=O)c1ccccc1N,0.734%
7,Cc1nc([N+](=O)[O-])cn1-c1ccc([N+](=O)[O-])cc1,-3.14%
8,CCC1Nc2cc(Cl)c(S(N)(=O)=O)cc2S(=O)(=O)N1 (stereo not given),2.34%
9,C[CH2][Ge]([Cl])([CH2]C)[CH2]C,0.373% [at 81.1 µM]
10,CCOC(=O)CCc1ccccc1,-0.978%
11,CC(=O)OC(C)(C)Cc1ccccc1,0.128%
12,c1ccc(CNc2ncnc3nc[nH]c23)cc1,0.14%
13,CCCCC(CC)C(=O)OC(C)C (stereo not given),-2.49%
14,CCC(C)N (stereo not given),2.94%
15,O=P(O)(O)OCC(O)CO (stereo not given),1.19%
16,Cc1cc(O)c2c(c1)C(=O)c1cccc(O)c1C2=O,0.186%
17,CCCCCCCCCCCCCCCCI,-3.77% [at 29.1 µM]
18,CC(=O)c1ccc(OCC(=O)N2CCCCC2)cc1,0.55%
19,COc1cccc2sc(N)nc12,4.68% [at 81.1 µM]
20,C=C(C)C(=O)OC,-1.32%

row,Compound,activation
1,CCN1CN(CC)CN(CC)C1,1.43%
2,CO[Si](CCCS)(OC)OC,-3.42%
3,CCOC(=O)CC#N,1.59%
4,Cc1ccccc1N1CCN(CCc2nnc3n2CCCC3)CC1,1.53%
5,Cc1cccc(NC(=S)N(C)C)c1,5.99%
6,CNC(=O)NC,-0.21% [at 81.1 µM]
7,SCCSCCS,5.83%
8,O=C(O)c1ccccc1C(=O)OCc1ccccc1,-1.14%
9,BrC/C=C/CBr,1.21% [at 29.1 µM]
10,Nc1c(NC/C=C\COc2cc(CN3CCCCC3)ccn2)c(=O)c1=O,4.88% [at 29.1 µM]
11,CC(=O)Nc1ncc([N+](=O)[O-])s1,-0.203%
12,Cc1cc(C)cc([N+](=O)[O-])c1,-2.26% [at 81.1 µM]
13,Cc1ccc2c(c1)c1c3n2CCNC3CCC1 (stereo not given),-3.58%
14,CCOc1ccc(NC(=O)OC(C)C)cc1OCC,0.0855%
15,CC(C)CCCCCCOC(=O)C1CCCCC1C(=O)OCCCCCCC(C)C (stereo not given),2.15%
16,O=c1[nH]c(=O)c2ccccc2o1,1.06%
17,Nc1cc(S(=O)(=O)O)ccc1S(=O)(=O)O,3.13%
18,CC(C)(CO)[C@@H](O)C(=O)NCCCO,1.06%
19,Cc1cccc(Nc2ccncc2S(=O)(=O)NC(=O)NC(C)C)c1,-1.77%
20,C=COCCOCCOC=C,1.51%
